# Measured values from PMC11447256.
# Key:
# Coatomer subunit gamma-1 = Coatomer subunit gamma-1 (UniProt Q9Y678); assay: cross-linking mass spectrometry
# [1] = target: T-complex protein 1 subunit delta (UniProt P50991); assay: co-fractionation; cross-linking mass spectrometry
# Protein S100-A10 = Protein S100-A10 (UniProt P60903); assay: cross-link between two proteins; cross-linking mass spectrometry
# [2] = target: Phosphoglycerate kinase 2 (UniProt P07205); assay: co-fractionation; co-fractionation; cross-linking mass spectrometry
# [3] = target: 26S proteasome non-ATPase regulatory subunit 5 (UniProt Q16401); assay: cross-link between two proteins; cross-linking mass spectrometry; two-hybrid or complementation screen
# Sequence of 26S proteasome non-ATPase regulatory subunit 5 (Q16401 whole entry): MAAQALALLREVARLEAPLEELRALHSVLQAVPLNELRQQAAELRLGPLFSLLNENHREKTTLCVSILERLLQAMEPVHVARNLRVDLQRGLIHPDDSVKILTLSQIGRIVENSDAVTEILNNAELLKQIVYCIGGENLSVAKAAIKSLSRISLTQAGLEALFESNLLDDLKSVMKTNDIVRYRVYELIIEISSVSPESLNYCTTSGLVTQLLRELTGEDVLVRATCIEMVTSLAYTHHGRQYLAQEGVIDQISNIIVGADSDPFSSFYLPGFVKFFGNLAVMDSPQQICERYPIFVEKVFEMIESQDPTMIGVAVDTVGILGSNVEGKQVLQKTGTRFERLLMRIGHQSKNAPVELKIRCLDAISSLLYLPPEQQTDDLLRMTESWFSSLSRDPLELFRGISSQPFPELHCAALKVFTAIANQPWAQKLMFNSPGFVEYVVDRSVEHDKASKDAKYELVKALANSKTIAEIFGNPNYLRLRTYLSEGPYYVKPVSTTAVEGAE
# Sequence of Phosphoglycerate kinase 2 (P07205 whole entry): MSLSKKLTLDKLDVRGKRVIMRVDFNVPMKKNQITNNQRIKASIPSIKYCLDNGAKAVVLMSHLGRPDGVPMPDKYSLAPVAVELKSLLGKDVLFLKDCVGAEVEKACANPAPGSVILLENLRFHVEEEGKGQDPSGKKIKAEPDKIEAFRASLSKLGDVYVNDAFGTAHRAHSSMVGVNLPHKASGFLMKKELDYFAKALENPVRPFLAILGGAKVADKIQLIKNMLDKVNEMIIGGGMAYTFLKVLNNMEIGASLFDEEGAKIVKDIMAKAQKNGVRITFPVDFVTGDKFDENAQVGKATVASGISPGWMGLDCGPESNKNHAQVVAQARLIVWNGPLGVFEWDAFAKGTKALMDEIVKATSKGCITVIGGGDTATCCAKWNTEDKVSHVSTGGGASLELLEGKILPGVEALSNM
# Sequence of Coatomer subunit gamma-1 (Q9Y678 whole entry): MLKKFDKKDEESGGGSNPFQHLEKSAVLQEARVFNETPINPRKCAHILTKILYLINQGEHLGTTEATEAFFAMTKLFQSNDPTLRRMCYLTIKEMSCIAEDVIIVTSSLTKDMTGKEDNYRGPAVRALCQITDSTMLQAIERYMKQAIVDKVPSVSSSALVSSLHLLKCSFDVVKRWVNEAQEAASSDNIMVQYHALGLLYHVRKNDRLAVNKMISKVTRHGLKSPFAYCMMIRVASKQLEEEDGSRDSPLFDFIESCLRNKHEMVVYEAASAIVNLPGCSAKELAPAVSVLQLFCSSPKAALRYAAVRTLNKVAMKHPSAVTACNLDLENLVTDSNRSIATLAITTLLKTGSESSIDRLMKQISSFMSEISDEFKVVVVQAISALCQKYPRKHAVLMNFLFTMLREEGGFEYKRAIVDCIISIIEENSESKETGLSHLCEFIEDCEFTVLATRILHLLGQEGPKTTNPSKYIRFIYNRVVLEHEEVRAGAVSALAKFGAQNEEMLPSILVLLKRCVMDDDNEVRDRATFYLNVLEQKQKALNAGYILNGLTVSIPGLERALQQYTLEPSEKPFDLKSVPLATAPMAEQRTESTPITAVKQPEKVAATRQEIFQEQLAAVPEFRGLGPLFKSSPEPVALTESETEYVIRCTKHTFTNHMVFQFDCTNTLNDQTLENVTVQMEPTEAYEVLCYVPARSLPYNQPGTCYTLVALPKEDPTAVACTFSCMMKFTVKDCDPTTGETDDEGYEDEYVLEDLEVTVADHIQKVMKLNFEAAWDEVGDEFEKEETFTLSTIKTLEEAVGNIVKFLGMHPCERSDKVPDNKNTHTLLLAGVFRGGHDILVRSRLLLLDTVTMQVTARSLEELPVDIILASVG
# Sequence of T-complex protein 1 subunit delta (P50991 whole entry, stated change not applied, one chain of several): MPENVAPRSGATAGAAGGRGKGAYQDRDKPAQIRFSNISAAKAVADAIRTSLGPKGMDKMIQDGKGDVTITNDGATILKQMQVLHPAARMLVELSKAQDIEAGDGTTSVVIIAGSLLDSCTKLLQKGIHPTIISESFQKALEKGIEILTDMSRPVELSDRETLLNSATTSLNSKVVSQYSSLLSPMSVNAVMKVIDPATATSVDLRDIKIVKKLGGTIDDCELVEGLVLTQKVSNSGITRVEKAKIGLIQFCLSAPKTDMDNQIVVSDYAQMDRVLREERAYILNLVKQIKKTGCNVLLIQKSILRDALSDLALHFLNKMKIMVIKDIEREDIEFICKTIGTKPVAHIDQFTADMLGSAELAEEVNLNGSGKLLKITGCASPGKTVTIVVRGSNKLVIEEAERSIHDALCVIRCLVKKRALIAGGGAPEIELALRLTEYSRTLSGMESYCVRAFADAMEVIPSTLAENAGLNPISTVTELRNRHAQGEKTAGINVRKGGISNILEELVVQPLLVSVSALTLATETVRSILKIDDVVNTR
# Sequence of Protein S100-A10 (P60903 whole entry): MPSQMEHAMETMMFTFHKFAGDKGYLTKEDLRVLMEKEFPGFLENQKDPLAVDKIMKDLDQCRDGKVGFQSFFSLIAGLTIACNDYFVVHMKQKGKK
substance,measurement,setting,value
"Coatomer subunit beta, P53618",listed as a hit,Coatomer subunit gamma-1,yes
"T-complex protein 1 subunit gamma, P49368",listed as a hit,[1],yes
"Putative annexin A2-like protein, A6NMY6",listed as a hit,Protein S100-A10,yes
"Phosphoglycerate kinase 1, P00558",listed as a hit,[2],yes
"26S proteasome regulatory subunit 7, P35998",listed as a hit,[3],yes
